6 compounds from the supplement of paper PMC12669032 can be followed below.

A number with no mark means an inactive call.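 How the source made its calls: active = AUC reduced over 20% with Padj below 0.05 in at least 2 of 3 replicates; inactive = otherwise.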

Holding throughout (test): growth AUC relative to DMSO control (median of replicates) (fraction); higher = more growth (less inhibition), active = hit call of the paper
What all share (conditions): 20 µM; 24 h

One test has as its system Akkermansia muciniphila. The gist of the method: (§1)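 Three biological replicates, each grown on a separate day, were combined as a median for every value. In each, a gut bacterial monoculture in mGAM started at OD600 0.05 and grew anaerobically at 37 °C with 20 µM compound (1% DMSO), with OD600 read hourly over 24 h. Area under the growth curve was normalised against the plate median of solvent-only wells, or against row and column medians on the industrial chemical plate, after the minimum OD was set to 0.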

The test system of a further test is Bacteroides caccae. The gist of the method: as §1
In the next test the test system is Bacteroides clarus. The gist of the method:
as §1

The test system of the next test is Bacteroides dorei. The gist of the method:
as §1

The next test has as its system Bacteroides stercoris. The gist of the method:
as §1

Test [1] has as its system Bacteroides thetaiotaomicron. The gist of the method: as §1
The next test has as its system Bacteroides uniformis. The gist of the method:
as §1

The test system of test [2] is Bifidobacterium longum subsp. longum. The gist of the method:
as §1

In a further test the test system is Clostridium difficile. The gist of the method:
as §1

Another test deals with Collinsella aerofaciens. The gist of the method:
as §1

The test system of another test is Coprococcus comes. The gist of the method:
as §1

The next test concerns Escherichia coli ED1a. The gist of the method:
as §1

The next test deals with Escherichia coli IAI1. The gist of the method: as §1
A further test has as its system Eubacterium rectale. The gist of the method: as §1
Test [3] relates to Fusobacterium nucleatum subsp. animalis. The gist of the method: as §1
Another test has as its system Lactobacillus gasseri. The gist of the method:
as §1

The subject of another test is Lactobacillus paracasei. The gist of the method:
as §1

The subject of another test is Odoribacter splanchnicus. The gist of the method:
as §1

Test [4] relates to Parabacteroides distasonis. The gist of the method: as §1
For the next test, the system named is Parabacteroides merdae. The gist of the method:
as §1

As to `CC(C1CC1)C(O)(Cn1cncn1)c1ccc(Cl)cc1` (mixture of isomers), the “growth AUC” value with Akkermansia muciniphila is 1.04; with Bacteroides caccae, 0.83; in the test with Bacteroides clarus, 0.987; with Bacteroides dorei, 0.941; in the test on Bacteroides stercoris, 1.41; in test [1], 0.893. The “growth AUC” value in the test on Bacteroides uniformis is 0.929; in test [2] it was 1.09; with Clostridium difficile, 0.966; with Collinsella aerofaciens, 0.926; with Coprococcus comes, 0.936; with Escherichia coli ED1a, 1.01. The “growth AUC” value with Escherichia coli IAI1 was 0.971; with Eubacterium rectale it was 1.02; in [3], 1.09; with Lactobacillus gasseri it was 0.975; in the test with Lactobacillus paracasei, 1.06; in the test with Odoribacter splanchnicus, 0.8. Besides, the “growth AUC” value is 1.01 in test [4] and 0.988 in the test with Parabacteroides merdae.

Consider `COP(=O)(NC(C)=O)SC` (stereo not given), for which the “growth AUC” value in the test on Akkermansia muciniphila was 0.941; in the test on Bacteroides caccae it was 1.01; in the test on Bacteroides clarus, 0.993; with Bacteroides dorei it was 0.992; with Bacteroides stercoris it was 1.02; in [1], 0.978. The “growth AUC” value in the test with Bacteroides uniformis is 0.979; in test [2], 0.96; with Clostridium difficile, 1.01; in the test with Collinsella aerofaciens, 1.04; in the test with Coprococcus comes, 0.979; with Escherichia coli ED1a, 1.01. Besides, the “growth AUC” value with Escherichia coli IAI1 is 0.993; in the test on Eubacterium rectale it was 0.921; in test [3], 0.99; in the test with Lactobacillus gasseri, 1.1; with Lactobacillus paracasei, 1.02; in the test with Odoribacter splanchnicus it was 0.999. The “growth AUC” value in [4] is 1.06; in the test on Parabacteroides merdae, 1.01.

Regarding `CCCC1COC(Cn2cncn2)(c2ccc(Cl)cc2Cl)O1` (stereo not given), the “growth AUC” value in the test with Akkermansia muciniphila is 1.02; in the test with Bacteroides caccae it was 0.952; in the test on Bacteroides clarus it was 0.912; in the test on Bacteroides dorei, 0.945; with Bacteroides stercoris it was 0.854; in test [1], 0.902. Moreover, the “growth AUC” value was 0.871 in the test on Bacteroides uniformis; 0.97 in test [2]; 0.956 in the test with Clostridium difficile; 0.981 in the test with Collinsella aerofaciens; 0.941 with Coprococcus comes; 0.979 in the test with Escherichia coli ED1a. Further, the “growth AUC” value is 0.972 with Escherichia coli IAI1; 0.545 (active) in the test on Eubacterium rectale; 1 in test [3]; 0.968 with Lactobacillus gasseri; 0.936 in the test with Lactobacillus paracasei; 0.977 with Odoribacter splanchnicus. For the same compound, the “growth AUC” value is 0.837 in test [4] and 0.855 in the test with Parabacteroides merdae.

As to `NC(=O)/N=C1/SCCN1Cc1ccc(Cl)nc1`, the “growth AUC” value is 0.782 in the test on Akkermansia muciniphila; 1.01 in the test with Bacteroides caccae; 0.999 with Bacteroides clarus; 0.979 with Bacteroides dorei; 1.04 in the test on Bacteroides stercoris; 0.978 in test [1]. In addition, the “growth AUC” value in the test on Bacteroides uniformis is 1.01; in test [2], 1.03; with Clostridium difficile, 1; in the test on Collinsella aerofaciens, 1.01; in the test with Coprococcus comes it was 0.965; in the test with Escherichia coli ED1a, 0.999. The “growth AUC” value in the test on Escherichia coli IAI1 was 0.997; with Eubacterium rectale, 1.02; in test [3] it was 0.984; in the test on Lactobacillus gasseri, 0.995; in the test on Lactobacillus paracasei it was 0.975; in the test with Odoribacter splanchnicus, 1.03. Moreover, the “growth AUC” value in test [4] was 0.992; in the test with Parabacteroides merdae, 0.984.

Consider `CO/N=C(/C(=O)OC)c1ccccc1COc1ccccc1C`, for which the “growth AUC” value with Akkermansia muciniphila is 0.899; with Bacteroides caccae, 0.979; with Bacteroides clarus it was 0.957; with Bacteroides dorei, 0.964; with Bacteroides stercoris, 0.993; in [1] it was 0.907. Moreover, the “growth AUC” value is 0.955 in the test with Bacteroides uniformis; 0.874 in test [2]; 1.02 in the test on Clostridium difficile; 0.991 with Collinsella aerofaciens; 0.996 with Coprococcus comes; 0.955 in the test with Escherichia coli ED1a. The “growth AUC” value with Escherichia coli IAI1 is 0.993; with Eubacterium rectale it was 0.939; in [3], 1.02; in the test on Lactobacillus gasseri, 1.01; in the test on Lactobacillus paracasei, 0.881; in the test with Odoribacter splanchnicus, 0.92. Further, the “growth AUC” value was 0.944 in test [4] and 0.927 in the test on Parabacteroides merdae.

On to `CCC(C)(c1ccc(O)cc1)c1ccc(O)cc1`, for which the “growth AUC” value with Akkermansia muciniphila is 0.984; with Bacteroides caccae it was 0.989; in the test on Bacteroides clarus, 0.925; in the test with Bacteroides dorei, 0.967; with Bacteroides stercoris it was 0.927; in test [1] it was 0.973. Further, the “growth AUC” value in the test on Bacteroides uniformis is 0.991; in test [2] it was 1.02; in the test with Clostridium difficile it was 0.997; with Collinsella aerofaciens, 1; in the test on Coprococcus comes it was 1.01; with Escherichia coli ED1a it was 1. Moreover, the “growth AUC” value is 1.01 in the test on Escherichia coli IAI1; 0.882 in the test with Eubacterium rectale; 1.04 in test [3]; 1 in the test with Lactobacillus gasseri; 0.989 in the test on Lactobacillus paracasei; 0.872 with Odoribacter splanchnicus. The entries for the “growth AUC” value (in test [4]; in the test on Parabacteroides merdae) were 0.743 and 0.968, respectively.
